# Measured values: the supplement of paper PMC8728848
# Many of the other results were omitted from the sample, so the strongest signals are more common in it than they were.
# B1: NPA (Narcissus pseudonarcissus), C0HM45 (protein)
# chain: DNILYSGETLSPGEFLNNGRYVFIMQEDCNLVLYDVDKPIWATNTGGLDRRCHLSMQSDGNLVVYSPRNNPIWASNTGGENGNYVCVLQKDRNVVIYGTARWATGTNIH
# Experiments:
# Assay in all cases: glycan array binding signal (z-score within array); higher = stronger binding
# Conditions in all cases: glycan notation: IUPAC condensed, linker removed
# [1] = biological target: Fuc(a1-2)Gal(b1-3)GlcNAc(b1-3)[Fuc(a1-2)Gal(b1-3)GlcNAc(b1-6)]GalNAc
# Method in brief: (§1)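 The binding signal is a Z-score computed within each array and averaged over linkers. Arrays of the same protein sequence at different concentrations or buffers were also averaged together. Data originate from 3228 arrays in the Consortium for Functional Glycomics database, kept only where the protein sequence was available.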
# [2] = biological target: Fuc(a1-2)Gal(b1-3)GlcNAc(b1-3)[Neu5Ac(a2-6)Gal(b1-4)GlcNAc(b1-6)]Gal(b1-4)Glc
# Method in brief: as §1
# [3] = biological target: Fuc(a1-2)[Gal(a1-3)]Gal(b1-4)GlcNAc
# Method in brief: as §1
# [4] = biological target: Fuc(a1-2)[Gal(a1-3)]Gal(b1-4)GlcNAc(b1-2)Man
# Method in brief: as §1
# [5] = biological target: Fuc(a1-3)[Gal(b1-4)]GlcNAc(b1-2)Man
# Method in brief: as §1
# Gal(a1-3)Gal(b1-3)GlcNAc = biological target: Gal(a1-3)Gal(b1-3)GlcNAc
# Method in brief: as §1
# [6] = biological target: Gal(a1-3)Gal(b1-4)GlcNAc(b1-2)Man(a1-3)[Gal(a1-3)Gal(b1-4)GlcNAc(b1-2)Man(a1-6)]Man(b1-4)GlcNAc(b1-4)GlcNAc
# Method in brief: as §1
# [7] = biological target: Gal(a1-3)Gal(b1-4)[Fuc(a1-3)]GlcNAc(b1-2)Man(a1-3)[Gal(a1-3)Gal(b1-4)[Fuc(a1-3)]GlcNAc(b1-2)Man(a1-6)]Man(b1-4)GlcNAc(b1-4)GlcNAc
# Method in brief: as §1
# Gal(a1-6)Glc = biological target: Gal(a1-6)Glc
# Method in brief: as §1
# [8] = biological target: Gal(b1-3)GalNAc(b1-3)Gal(a1-4)Gal(b1-4)Glc
# Method in brief: as §1
# [9] = biological target: Gal(b1-3)GlcNAc(b1-3)Gal(b1-3)GlcNAc
# Method in brief: as §1
# [10] = biological target: Gal(b1-3)GlcNAc(b1-6)GalNAc
# Method in brief: as §1
# [11] = biological target: Gal(b1-3)GlcNAc(b1-6)[Gal(b1-3)]GalNAc
# Method in brief: as §1
# [12] = biological target: Gal(b1-4)GlcNAc(b1-2)Man(a1-3)[Gal(b1-4)GlcNAc(b1-2)Man(a1-6)]Man(b1-4)GlcNAc(b1-4)GlcNAc
# Method in brief: as §1
# [13] = biological target: Gal(b1-4)GlcNAc(b1-2)Man(a1-3)[Gal(b1-4)GlcNAc(b1-2)Man(a1-6)][Gal(b1-4)GlcNAc(b1-4)]Man(b1-4)GlcNAc(b1-4)[Fuc(a1-6)]GlcNAc
# Method in brief: as §1
# [14] = biological target: Gal(b1-4)GlcNAc(b1-2)Man(a1-3)[Man(a1-6)]Man(b1-4)GlcNAc(b1-4)GlcNAc
# Method in brief: as §1
# [15] = biological target: Gal(b1-4)GlcNAc(b1-2)Man(a1-6)[Man(a1-3)]Man(b1-4)GlcNAc(b1-4)GlcNAc
# Method in brief: as §1
# [16] = biological target: Gal(b1-4)GlcNAc(b1-2)[Gal(b1-4)GlcNAc(b1-6)]Man(a1-6)[GlcNAc(b1-4)][Gal(b1-4)GlcNAc(b1-2)[Gal(b1-4)GlcNAc(b1-4)]Man(a1-3)]Man(b1-4)GlcNAc(b1-4)[Fuc(a1-6)]GlcNAc
# Method in brief: as §1
# [17] = biological target: Gal(b1-4)GlcNAc(b1-3)Gal(b1-4)GlcNAc(b1-2)Man(a1-3)[Gal(b1-4)GlcNAc(b1-3)Gal(b1-4)GlcNAc(b1-2)Man(a1-6)]Man(b1-4)GlcNAc(b1-4)GlcNAc
# Method in brief: as §1
# [18] = biological target: Gal(b1-4)GlcNAc(b1-3)Gal(b1-4)GlcNAc(b1-2)[Gal(b1-4)GlcNAc(b1-3)Gal(b1-4)GlcNAc(b1-6)]Man(a1-6)[Gal(b1-4)GlcNAc(b1-3)Gal(b1-4)GlcNAc(b1-2)Man(a1-3)]Man(b1-4)GlcNAc(b1-4)GlcNAc
# Method in brief: as §1
# [19] = biological target: Gal(b1-4)GlcNAc(b1-3)Gal(b1-4)[Fuc(a1-3)]GlcNAc(b1-3)Gal(b1-4)[Fuc(a1-3)]GlcNAc
# Method in brief: as §1
# [20] = biological target: Gal(b1-4)GlcNAc(b1-3)[Gal(b1-4)GlcNAc(b1-6)]GalNAc
# Method in brief: as §1
# [21] = biological target: Gal(b1-4)GlcNAc(b1-6)[Gal(b1-4)GlcNAc(b1-3)]GalNAc
# Method in brief: as §1
# GalNAc(b1-3)GalNAc = biological target: GalNAc(b1-3)GalNAc
# Method in brief: as §1
# GalNAc(b1-4)Gal(b1-4)Glc = biological target: GalNAc(b1-4)Gal(b1-4)Glc
# Method in brief: as §1
# [22] = biological target: Glc(a1-4)Glc(a1-4)Glc(a1-4)Glc
# Method in brief: as §1
# Glc(b1-4)Glc = biological target: Glc(b1-4)Glc
# Method in brief: as §1
# GlcA(b1-3)Gal = biological target: GlcA(b1-3)Gal
# Method in brief: as §1
# [23] = biological target: GlcNAc(a1-4)Gal(b1-3)GlcNAc
# Method in brief: as §1
# [24] = biological target: GlcNAc(b1-2)[GlcNAc(b1-4)]Man(a1-3)[GlcNAc(b1-2)Man(a1-6)]Man(b1-4)GlcNAc(b1-4)GlcNAc
# Method in brief: as §1
# [25] = biological target: GlcNAc(b1-3)[GlcNAc(b1-6)]GalNAc
# Method in brief: as §1
# [26] = biological target: GlcNAc(b1-4)GlcNAc(b1-4)GlcNAc
# Method in brief: as §1
# [27] = biological target: GlcNAc(b1-4)[GlcNAc(b1-6)]GalNAc
# Method in brief: as §1
# [28] = biological target: Man(a1-2)Man(a1-2)Man(a1-3)Man
# Method in brief: as §1
# [29] = biological target: Man(a1-2)Man(a1-3)[Man(a1-2)Man(a1-6)]Man(a1-6)[Man(a1-2)Man(a1-2)Man(a1-3)]Man(b1-4)GlcNAc(b1-4)GlcNAc
# Method in brief: as §1
# [30] = biological target: Man(a1-2)Man(a1-3)[Man(a1-6)]Man(a1-6)[Man(a1-2)Man(a1-3)]Man(b1-4)GlcNAc(b1-4)GlcNAc
# Method in brief: as §1
# [31] = biological target: Man(a1-2)Man(a1-6)[Man(a1-3)]Man(a1-6)[Man(a1-2)Man(a1-2)Man(a1-3)]Man(b1-4)GlcNAc(b1-4)GlcNAc
# Method in brief: as §1
# Man(a1-3)[Man(a1-6)]Man = biological target: Man(a1-3)[Man(a1-6)]Man
# Method in brief: as §1
# [32] = biological target: Man(a1-3)[Man(a1-6)]Man(a1-6)[Man(a1-2)Man(a1-3)]Man(b1-4)GlcNAc(b1-4)GlcNAc
# Method in brief: as §1
# [33] = biological target: Man(a1-3)[Man(a1-6)]Man(a1-6)[Man(a1-3)]Man
# Method in brief: as §1
# [34] = biological target: Man(a1-3)[Man(a1-6)]Man(a1-6)[Man(a1-3)]Man(b1-4)GlcNAc(b1-4)GlcNAc
# Method in brief: as §1
# [35] = biological target: Man(a1-3)[Man(a1-6)]Man(b1-4)GlcNAc(b1-4)GlcNAc
# Method in brief: as §1
# [36] = biological target: Man(a1-3)[Man(a1-6)]Man(b1-4)GlcNAc(b1-4)[Fuc(a1-6)]GlcNAc
# Method in brief: as §1
# Man(b1-4)GlcNAc = biological target: Man(b1-4)GlcNAc
# Method in brief: as §1
# [37] = biological target: Neu5Ac(a2-3)Gal(b1-3)GlcNAc(b1-2)Man
# Method in brief: as §1
# [38] = biological target: Neu5Ac(a2-3)Gal(b1-3)GlcNAc(b1-3)Gal(b1-4)GlcNAc
# Method in brief: as §1
# [39] = biological target: Neu5Ac(a2-3)Gal(b1-3)GlcNAc(b1-3)GalNAc
# Method in brief: as §1
# [40] = biological target: Neu5Ac(a2-3)Gal(b1-3)GlcNAc6S
# Method in brief: as §1
# [41] = biological target: Neu5Ac(a2-3)Gal(b1-4)GlcNAc
# Method in brief: as §1
# [42] = biological target: Neu5Ac(a2-3)Gal(b1-4)GlcNAc(b1-3)Gal(b1-4)GlcNAc(b1-3)Gal(b1-4)GlcNAc
# Method in brief: as §1
# [43] = biological target: Neu5Ac(a2-3)Gal(b1-4)[Fuc(a1-3)]GlcNAc(b1-3)Gal
# Method in brief: as §1
# [44] = biological target: Neu5Ac(a2-3)Gal6S(b1-4)[Fuc(a1-3)]GlcNAc
# Method in brief: as §1
# [45] = biological target: Neu5Ac(a2-6)Gal(b1-3)GlcNAc(b1-3)[Gal(b1-4)GlcNAc(b1-6)]Gal(b1-4)Glc
# Method in brief: as §1
# [46] = biological target: Neu5Ac(a2-6)Gal(b1-4)GlcNAc(b1-2)Man(a1-6)[Man(a1-3)]Man(b1-4)GlcNAc(b1-4)GlcNAc
# Method in brief: as §1
# [47] = biological target: Neu5Ac(a2-8)Neu5Ac(a2-8)Neu5Ac
# Method in brief: as §1
# [48] = biological target: Neu5Ac(b2-6)Gal(b1-4)GlcNAc
# Method in brief: as §1
# [49] = biological target: Neu5Gc(a2-8)Neu5Gc(a2-3)Gal(b1-4)GlcNAc(b1-3)Gal(b1-4)GlcNAc
# Method in brief: as §1
binder,measurement,setting,value
B1,glycan array binding signal (z-score),[1],-0.124
same,glycan array binding signal (z-score),[2],-0.142
same,glycan array binding signal (z-score),[3],-0.152
same,glycan array binding signal (z-score),[4],-0.132
same,glycan array binding signal (z-score),[5],-0.131
same,glycan array binding signal (z-score),Gal(a1-3)Gal(b1-3)GlcNAc,-0.133
same,glycan array binding signal (z-score),[6],2.1
same,glycan array binding signal (z-score),[7],-0.056
same,glycan array binding signal (z-score),Gal(a1-6)Glc,-0.147
same,glycan array binding signal (z-score),[8],-0.135
same,glycan array binding signal (z-score),[9],-0.148
same,glycan array binding signal (z-score),[10],-0.144
same,glycan array binding signal (z-score),[11],-0.051
same,glycan array binding signal (z-score),[12],0.602
same,glycan array binding signal (z-score),[13],-0.143
same,glycan array binding signal (z-score),[14],1.71
same,glycan array binding signal (z-score),[15],3.12
same,glycan array binding signal (z-score),[16],-0.141
same,glycan array binding signal (z-score),[17],0.034
same,glycan array binding signal (z-score),[18],-0.104
same,glycan array binding signal (z-score),[19],-0.144
same,glycan array binding signal (z-score),[20],-0.201
same,glycan array binding signal (z-score),[21],-0.141
same,glycan array binding signal (z-score),GalNAc(b1-3)GalNAc,-0.153
same,glycan array binding signal (z-score),GalNAc(b1-4)Gal(b1-4)Glc,-0.129
same,glycan array binding signal (z-score),[22],-0.139
same,glycan array binding signal (z-score),Glc(b1-4)Glc,-0.152
same,glycan array binding signal (z-score),GlcA(b1-3)Gal,-0.148
same,glycan array binding signal (z-score),[23],-0.152
same,glycan array binding signal (z-score),[24],-0.076
same,glycan array binding signal (z-score),[25],-0.147
same,glycan array binding signal (z-score),[26],-0.122
same,glycan array binding signal (z-score),[27],-0.146
same,glycan array binding signal (z-score),[28],0.268
same,glycan array binding signal (z-score),[29],0.144
same,glycan array binding signal (z-score),[30],2.38
same,glycan array binding signal (z-score),[31],1.83
same,glycan array binding signal (z-score),Man(a1-3)[Man(a1-6)]Man,5.21
same,glycan array binding signal (z-score),[32],5.6
same,glycan array binding signal (z-score),[33],2.47
same,glycan array binding signal (z-score),[34],5.37
same,glycan array binding signal (z-score),[35],10.1
same,glycan array binding signal (z-score),[36],5.34
same,glycan array binding signal (z-score),Man(b1-4)GlcNAc,-0.151
same,glycan array binding signal (z-score),[37],-0.122
same,glycan array binding signal (z-score),[38],-0.153
same,glycan array binding signal (z-score),[39],-0.14
same,glycan array binding signal (z-score),[40],-0.124
same,glycan array binding signal (z-score),[41],-0.154
same,glycan array binding signal (z-score),[42],-0.151
same,glycan array binding signal (z-score),[43],-0.162
same,glycan array binding signal (z-score),[44],-0.158
same,glycan array binding signal (z-score),[45],-0.144
same,glycan array binding signal (z-score),[46],3.41
same,glycan array binding signal (z-score),[47],-0.156
same,glycan array binding signal (z-score),[48],-0.154
same,glycan array binding signal (z-score),[49],-0.146
